The full data set covers some 7,900 targets. This sample favours those with a hit. About 0.6% of all pairs of compound and target were hits. Values without a mark were called inactive.
Experiments:
Assay in all cases: log2 fold change, soluble protein after heating vs DMSO (PISA); higher = thermal stabilisation; K562 cells, 10 uM, 30 min; active = over 0.2 and 3.5 SD of the protein, either way, in both replicates (recomputed)
[1] = compound: CC[C@@H]1C(=O)N(C)c2cnc(Nc3ccc(C(=O)NC4CCN(C)CC4)cc3OC)nc2N1C1CCCC1
Outline: (§1)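 Aliquots of K562 cells (2×10^6 cells/mL) treated with 10 μM compound for 30 min were heated for 3 min over 48°C-58°C. After pooling and extraction in PBS with 0.5% NP-40 at 4°C, soluble protein from a 21,000xg, 90 min spin was quantified by TMTpro 16plex LC-MS/MS with channel sums equalised. Thermal stability is expressed against control samples, from duplicates, as a log2 fold change.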

volasertib = compound: CC[C@@H]1C(=O)N(C)c2cnc(Nc3ccc(C(=O)N[C@H]4CC[C@H](N5CCN(CC6CC6)CC5)CC4)cc3OC)nc2N1C(C)C [volasertib]
Outline: as §1

[2] = compound: CC[C@H](C)N1C=C(C2=C(C=C(C=C21)C3=CN=C(C=C3)N4CCNCC4)C(=O)NCC5=C(C=C(NC5=O)C)C)C
Outline: as §1

epoxomicin = compound: CC[C@H](C)[C@@H](C(=O)N[C@@H]([C@@H](C)O)C(=O)N[C@@H](CC(C)C)C(=O)[C@]1(CO1)C)NC(=O)[C@H]([C@@H](C)CC)N(C)C(=O)C [epoxomicin]
Outline: as §1

[3] = compound: CCn1c(C(=O)N(C2CC2)C2CC2)cc2c3c(ncn3C)c(Nc3cc(C)n(C)n3)nc21
Outline: as §1

[4] = compound: CN(C)CC(=O)Nc1ccc2[nH]c(=O)c3ccccc3c2c1
Outline: as §1

rosiglitazone = compound: CN(CCOC1=CC=C(C=C1)C[C@H]2C(=O)NC(=O)S2)C3=CC=CC=N3 (racemic) [rosiglitazone]
Outline: as §1

[5] = compound: CN1C2=C(C3=C1C(=O)N(N=C3)CC4=CC(=CC=C4)N)SC(=C2)S(=O)C
Outline: as §1

saracatinib = compound: CN1CCN(CCOc2cc(OC3CCOCC3)c3c(Nc4c(Cl)ccc5c4OCO5)ncnc3c2)CC1 [saracatinib]
Outline: as §1

sotrastaurin = compound: CN1CCN(c2nc(C3=C(c4c[nH]c5ccccc45)C(=O)NC3=O)c3ccccc3n2)CC1 [sotrastaurin]
Outline: as §1

alvocidib = compound: CN1CC[C@H](c2c(O)cc(O)c3c(=O)cc(-c4ccccc4Cl)oc23)[C@H](O)C1 [alvocidib]
Outline: as §1

Tubastatin A = compound: CN1CCc2c(c3ccccc3n2Cc2ccc(C(=O)NO)cc2)C1 [Tubastatin A]
Outline: as §1

[6] = compound: CNC(=O)C1=CC=CC=C1NC2=NC(=NC=C2Cl)NC3=C(C=C(C=C3)N4CCOCC4)OC
Outline: as §1

defactinib = compound: CNC(=O)c1ccc(Nc2ncc(C(F)(F)F)c(NCc3nccnc3N(C)S(C)(=O)=O)n2)cc1 [defactinib]
Outline: as §1

rucaparib = compound: CNCc1ccc(-c2[nH]c3cc(F)cc4c3c2CCNC4=O)cc1 [rucaparib]
Outline: as §1

[7] = compound: CNc1nc(-c2ccc3c(N)n[nH]c3c2)cc(N2C[C@@H](C(=O)NC3CCCCC3)CC[C@H]2C)n1
Outline: as §1

encorafenib = compound: COC(=O)N[C@@H](C)CNc1nccc(-c2cn(C(C)C)nc2-c2cc(Cl)cc(NS(C)(=O)=O)c2F)n1 [encorafenib]
Outline: as §1

[8] = compound: COC(=O)[C@H](CCSC)NC(=O)C1=C(C=C(C=C1)NC[C@H](CS)N)C2=CC=CC=C2
Outline: as §1

[9] = compound: CCn1cc(-c2ccnc3[nH]c(-c4cccc(CN(C)C)c4)cc23)c(-c2ccc(NC(=O)N(C)C)cc2)n1
Outline: as §1

[10] = compound: CN1CCC(CNc2ccc3ncc(-c4cccc(OC(F)(F)F)c4)n3n2)CC1
Outline: as §1

UniProt Q86VX9, sequence (Q86VX9 whole entry, looked up): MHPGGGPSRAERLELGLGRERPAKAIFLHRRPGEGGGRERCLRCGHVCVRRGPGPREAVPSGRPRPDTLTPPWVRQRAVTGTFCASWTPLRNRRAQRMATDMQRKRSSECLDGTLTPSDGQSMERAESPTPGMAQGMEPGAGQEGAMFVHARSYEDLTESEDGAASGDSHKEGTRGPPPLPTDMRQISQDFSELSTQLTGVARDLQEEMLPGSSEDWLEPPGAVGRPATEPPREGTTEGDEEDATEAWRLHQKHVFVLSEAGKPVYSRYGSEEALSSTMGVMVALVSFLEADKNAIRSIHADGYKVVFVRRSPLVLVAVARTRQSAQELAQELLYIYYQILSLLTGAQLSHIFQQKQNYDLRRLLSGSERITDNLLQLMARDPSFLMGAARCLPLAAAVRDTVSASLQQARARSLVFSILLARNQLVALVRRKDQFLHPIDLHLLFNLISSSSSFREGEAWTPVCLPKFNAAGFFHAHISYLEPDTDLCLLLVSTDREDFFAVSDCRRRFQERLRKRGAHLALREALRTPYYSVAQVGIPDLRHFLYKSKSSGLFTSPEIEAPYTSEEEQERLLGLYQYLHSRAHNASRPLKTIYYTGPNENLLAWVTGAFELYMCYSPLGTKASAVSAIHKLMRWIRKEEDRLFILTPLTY
MTHFD1, A0A384N5Y3, sequence (A0A384N5Y3 whole entry, looked up): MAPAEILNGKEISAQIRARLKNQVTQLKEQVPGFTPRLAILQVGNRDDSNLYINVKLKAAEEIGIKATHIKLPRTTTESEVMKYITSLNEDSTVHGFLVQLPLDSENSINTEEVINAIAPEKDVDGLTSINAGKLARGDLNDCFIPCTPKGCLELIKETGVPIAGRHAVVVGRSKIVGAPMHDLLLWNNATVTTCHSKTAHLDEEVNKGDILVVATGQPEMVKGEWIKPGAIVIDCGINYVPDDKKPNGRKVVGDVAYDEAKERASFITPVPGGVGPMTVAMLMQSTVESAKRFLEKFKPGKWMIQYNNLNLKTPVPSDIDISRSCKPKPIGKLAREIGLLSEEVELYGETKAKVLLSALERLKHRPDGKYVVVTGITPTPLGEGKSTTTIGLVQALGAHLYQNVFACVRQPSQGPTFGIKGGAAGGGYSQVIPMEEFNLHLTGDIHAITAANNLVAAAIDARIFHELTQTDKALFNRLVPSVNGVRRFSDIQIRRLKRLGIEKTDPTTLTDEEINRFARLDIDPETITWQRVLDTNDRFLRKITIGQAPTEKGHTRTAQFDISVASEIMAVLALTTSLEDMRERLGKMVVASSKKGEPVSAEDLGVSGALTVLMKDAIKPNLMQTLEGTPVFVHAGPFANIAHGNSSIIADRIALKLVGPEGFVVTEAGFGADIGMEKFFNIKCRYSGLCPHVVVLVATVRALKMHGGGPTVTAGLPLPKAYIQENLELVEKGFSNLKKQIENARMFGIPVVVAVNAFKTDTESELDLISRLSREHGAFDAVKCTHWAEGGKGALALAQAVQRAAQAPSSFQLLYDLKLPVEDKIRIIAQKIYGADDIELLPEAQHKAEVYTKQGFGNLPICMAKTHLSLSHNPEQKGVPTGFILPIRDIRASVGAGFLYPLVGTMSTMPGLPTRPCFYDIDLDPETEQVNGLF
UniProt P25208, sequence (P25208 whole entry, looked up): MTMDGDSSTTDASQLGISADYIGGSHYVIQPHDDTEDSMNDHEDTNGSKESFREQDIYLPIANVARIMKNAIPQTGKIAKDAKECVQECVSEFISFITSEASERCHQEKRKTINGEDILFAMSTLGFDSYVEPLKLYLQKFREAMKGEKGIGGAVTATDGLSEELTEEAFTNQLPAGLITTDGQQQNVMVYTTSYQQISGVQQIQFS
UniProt Q9UK23, sequence (Q9UK23 whole entry, looked up): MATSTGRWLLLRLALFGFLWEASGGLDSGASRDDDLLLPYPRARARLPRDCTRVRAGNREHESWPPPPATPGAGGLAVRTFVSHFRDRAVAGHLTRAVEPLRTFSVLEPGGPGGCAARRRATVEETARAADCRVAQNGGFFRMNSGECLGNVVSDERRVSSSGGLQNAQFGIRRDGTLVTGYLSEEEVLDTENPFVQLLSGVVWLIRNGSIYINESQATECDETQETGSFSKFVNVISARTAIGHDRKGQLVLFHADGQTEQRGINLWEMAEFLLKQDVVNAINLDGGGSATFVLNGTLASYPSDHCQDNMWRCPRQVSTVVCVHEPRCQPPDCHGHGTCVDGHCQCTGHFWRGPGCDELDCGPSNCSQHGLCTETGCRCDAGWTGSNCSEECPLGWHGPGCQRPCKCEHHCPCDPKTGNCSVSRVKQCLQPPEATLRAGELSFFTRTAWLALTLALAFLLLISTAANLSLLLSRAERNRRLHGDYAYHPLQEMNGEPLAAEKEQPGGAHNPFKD
UniProt Q8N573, sequence (Q8N573 whole entry, looked up): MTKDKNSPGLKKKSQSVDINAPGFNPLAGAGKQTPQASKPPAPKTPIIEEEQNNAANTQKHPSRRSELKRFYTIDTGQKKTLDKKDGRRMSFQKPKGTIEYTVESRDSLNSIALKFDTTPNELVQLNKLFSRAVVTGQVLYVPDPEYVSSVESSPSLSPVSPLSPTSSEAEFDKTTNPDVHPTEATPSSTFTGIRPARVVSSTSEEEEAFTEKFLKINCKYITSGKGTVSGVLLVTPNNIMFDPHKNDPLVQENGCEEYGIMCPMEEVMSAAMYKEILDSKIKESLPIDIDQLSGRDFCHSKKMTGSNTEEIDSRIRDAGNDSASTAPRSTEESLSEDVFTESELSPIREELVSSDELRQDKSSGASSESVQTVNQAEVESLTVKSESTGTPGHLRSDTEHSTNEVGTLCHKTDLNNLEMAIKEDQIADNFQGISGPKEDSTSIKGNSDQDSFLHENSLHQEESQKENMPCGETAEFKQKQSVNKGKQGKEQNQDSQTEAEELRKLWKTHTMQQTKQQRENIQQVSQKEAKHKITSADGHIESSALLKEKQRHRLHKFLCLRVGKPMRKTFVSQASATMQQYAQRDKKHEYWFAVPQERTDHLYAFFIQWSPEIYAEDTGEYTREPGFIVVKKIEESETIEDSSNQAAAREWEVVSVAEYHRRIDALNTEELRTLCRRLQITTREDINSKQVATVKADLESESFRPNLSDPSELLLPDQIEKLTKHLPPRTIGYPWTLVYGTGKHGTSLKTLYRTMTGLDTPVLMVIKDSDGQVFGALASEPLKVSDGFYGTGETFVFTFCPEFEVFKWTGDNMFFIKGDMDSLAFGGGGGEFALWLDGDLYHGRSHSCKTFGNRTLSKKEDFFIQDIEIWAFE
UniProt Q9BVC4, sequence (Q9BVC4 whole entry, looked up): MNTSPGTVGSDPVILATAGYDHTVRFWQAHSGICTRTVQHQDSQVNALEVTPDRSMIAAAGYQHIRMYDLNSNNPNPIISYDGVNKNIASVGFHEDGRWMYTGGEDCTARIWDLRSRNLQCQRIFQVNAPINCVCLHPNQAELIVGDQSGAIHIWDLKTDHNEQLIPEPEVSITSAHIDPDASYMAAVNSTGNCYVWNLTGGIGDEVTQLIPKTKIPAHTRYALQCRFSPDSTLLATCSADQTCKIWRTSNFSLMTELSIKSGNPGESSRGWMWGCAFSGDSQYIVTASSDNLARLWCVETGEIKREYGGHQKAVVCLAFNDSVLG
UniProt P84157, sequence (P84157 whole entry, looked up): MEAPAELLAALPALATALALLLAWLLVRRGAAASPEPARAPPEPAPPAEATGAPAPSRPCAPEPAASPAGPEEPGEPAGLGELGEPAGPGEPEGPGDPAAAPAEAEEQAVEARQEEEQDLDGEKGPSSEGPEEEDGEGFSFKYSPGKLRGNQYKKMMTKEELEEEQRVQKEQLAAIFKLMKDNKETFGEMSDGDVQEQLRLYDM
UniProt B2RBV5, sequence (B2RBV5 whole entry, looked up): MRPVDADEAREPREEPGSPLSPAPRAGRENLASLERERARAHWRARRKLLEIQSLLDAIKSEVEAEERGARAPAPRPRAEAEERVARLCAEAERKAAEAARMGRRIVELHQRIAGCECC
UniProt Q15102, sequence (Q15102 whole entry, looked up): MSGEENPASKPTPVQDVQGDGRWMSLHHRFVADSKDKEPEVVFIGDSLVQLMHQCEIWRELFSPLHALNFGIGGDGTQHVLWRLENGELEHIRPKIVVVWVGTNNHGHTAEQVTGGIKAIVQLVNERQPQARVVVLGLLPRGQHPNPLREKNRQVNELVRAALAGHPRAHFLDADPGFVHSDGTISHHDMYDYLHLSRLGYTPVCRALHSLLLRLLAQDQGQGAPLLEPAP

Target	log2 fold change [1]	log2 fold change (volasertib)	log2 fold change [2]	log2 fold change (epoxomicin)	log2 fold change [3]	log2 fold change [4]	log2 fold change (rosiglitazone)	log2 fold change [5]	log2 fold change (saracatinib)	log2 fold change (sotrastaurin)	log2 fold change (alvocidib)	log2 fold change (Tubastatin A)	log2 fold change [6]	log2 fold change (defactinib)	log2 fold change (rucaparib)	log2 fold change [7]	log2 fold change (encorafenib)	log2 fold change [8]	log2 fold change [9]	log2 fold change [10]
MLST8 (UniProt Q9BVC4)	-0.22	-0.353 (active)	0.05	-0.02	-0.099	0.109	-0.029	-0.016	-0.124	-0.003	-0.034	0.124	-0.116	-0.092	0.099	0.014	0.101	-0.106		
PAFAH1B3 (UniProt Q15102)	-0.017	0.011	0.042	0.063	-0.102	0.069	0.021	-0.012	-0.109	-0.034	-0.082	0.026	0.001	0.021	0.049	0.002	-0.006	-0.071	-0.098	0.001
NAGPA (UniProt Q9UK23)	0.213	0.555 (active)	-0.065	0.071	-0.022		-0.061	-0.084	-0.009	-0.017	-0.008	0.068	0.022		-0.132	-0.049	0.014		0.084	-0.083
OXR1 isoform 2 (UniProt Q8N573)	-0.092	-0.09	-0.082	0.127		-0.004		-0.015	-0.138		0.051	-0.038		-0.067	-0.008	0.092	-0.022	0.047	0.056	-0.244
MON1A (UniProt Q86VX9)	-0.11	-0.012	-0.141	-0.101	0.004		0.134	0.032	0.013	0.058		0.047	-0.103		-0.023	0.029	0.253		0.003	-0.041
NFYB (UniProt P25208)	0.008	0.019	-0.029		-0.007	-0.011	-0.054	0.031	0.111	-0.084	0.162	-0.143	0	-0.001	-0.099	-0.019	-0.051	0.03	-0.055	0.085
MXRA7 (UniProt P84157)	0.04	0.08	-0.11	-0.034	0.038	0.124	0.037	-0.114	0.127	0.027	0.048	-0.02	0.007	-0.104	-0.093	-0.033	0.008	-0.025	-0.042	0.113
NA (UniProt B2RBV5)	0.135	0.163	0.049	0.593 (active)			-0.009			-0.057					-0.16		-0.09		0.128	-0.08
MTHFD1, A0A384N5Y3	-0.152	-0.011	0.065	0.002		0.045	0.023	-0.084	-0.047	0.025	-0.129	0.032		-0.173	-0.039	-0.004	-0.003	-0.036	-0.113	-0.081

From the supplement of paper PMC10849652
